Measurements published in the supplement of paper PMC12350171.
Where a name gives a salt, the structure may show the parent alone. A number with no mark means an inactive call.

What was measured:
Details in all cases: 20 µM
[1] = tested on: Salmonella enterica typhimurium; test: growth AUC normalised to DMSO control (fraction of control); higher = less growth inhibition, active = hit call of the paper
Method in brief: (§1)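 Three biological replicates were carried out, with OD578 read hourly for 24 h. Before inoculation at a starting OD578 of 0.01, pathogens were passaged anaerobically twice; plates were pre-reduced mGAM containing 20 μM compound and 1% DMSO, sealed with breathable membranes, and the Haemophilus parainfluenzae medium carried added hemin and NAD. Area under each growth curve was calculated by the trapezoidal rule up to the exponential-to-stationary transition and normalised to DMSO controls on the same plate.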

[2] = tested on: Shigella flexneri; test: as above
Method in brief: as §1

[3] = tested on: Vibrio cholerae; test: as above
Method in brief: as §1

[4] = tested on: Yersinia pseudotuberculosis; test: as above
Method in brief: as §1

[5] = tested on: P. vulgatus RND KO; test: growth AUC normalised to DMSO control (median) (fraction of control); higher = less growth inhibition, active = hit call of the paper
Method in brief: (§2)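 Area under the growth curve, calculated by the trapezoidal rule up to entry into stationary phase, was normalised to vehicle wells on the same plate. Strains had been passaged twice overnight without oxygen and then grown in mGAM in 96-well plates from OD578 0.01, each with an approved-drug library compound at 20 μM in 1% DMSO. OD578 was read hourly over 24 h in an anaerobic incubator, and the median of three biological replicates is given.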

[6] = tested on: P. vulgatus WT; test: as above
Method in brief: as §2

[7] = tested on: S. enterica typhimurium WT; test: as above
Method in brief: as §2

[8] = tested on: S. enterica typhimurium tolC KO; test: as above
Method in brief: as §2
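Throughout, for growth AUC normalised to DMSO control (median): active when median AUC fell below 0.1.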

Structure (SMILES)	growth AUC normalised to DMSO control [1]	growth AUC normalised to DMSO control [2]	growth AUC normalised to DMSO control [3]	growth AUC normalised to DMSO control [4]	growth AUC normalised to DMSO control [5]	growth AUC normalised to DMSO control [6]	growth AUC normalised to DMSO control [7]	growth AUC normalised to DMSO control [8]
CC(=O)OCC(CCn1cnc2cnc(N)nc21)COC(C)=O [Famciclovir]	1.02	1.01	1.04	1.01	1.03	1.03	1	0.976
CCOC(=O)[C@H](CCc1ccccc1)N[C@@H](C)C(=O)N1Cc2ccccc2C[C@H]1C(=O)O [Quinapril hydrochloride]	0.986	0.967	0.988	1.01	0.995	0.982	0.982	0.996
CN[C@H](CC(C)C)C(=O)N[C@H]1C(=O)N[C@@H](CC(N)=O)C(=O)N[C@H]2C(=O)N[C@H]3C(=O)N[C@H](C(=O)N[C@H](C(=O)O)c4cc(O)cc(O)c4-c4cc3ccc4O)[C@H](O)c3ccc(c(Cl)c3)Oc3cc2cc(c3O[C@@H]2O[C@H](CO)[C@@H](O)[C@H](O)[C@H]2O[C@H]2C[C@](C)(N)[C@H](O)[C@H](C)O2)Oc2ccc(cc2Cl)[C@H]1O [Vancomycin hydrochloride]	0.986	0.984	1.01	0.981	0.014 (active)	0.0118 (active)	0.996	0.996
O=C1O[C@H]([C@@H](O)CO)C(O)=C1O [Ascorbic acid]	1.02	1.07	1.02	0.989	1.05	1.04	1.01	0.997
Cc1cnc(C(=O)NCCc2ccc(S(=O)(=O)NC(=O)NC3CCCCC3)cc2)cn1 [Glipizide]	1.01	0.984	1.01	1.01	1.04	0.998	1.01	0.996
CCC(=O)O[C@]1(C(=O)SCF)[C@H](C)C[C@H]2[C@@H]3C[C@H](F)C4=CC(=O)C=C[C@]4(C)[C@@]3(F)[C@@H](O)C[C@@]21C [Fluticasone propionate]	0.996	1.01	1	1	0.998	0.988	0.993	0.998
Cc1c(C)c2c(c(C)c1O)CCC(C)(C(=O)O)O2 (stereo unspecified) [Trolox]	1	1.02	0.995	1.01	0.996	1.02	1	1
Nc1ccc(S(=O)(=O)NC(=O)c2ccccc2)cc1 [Sulfabenzamide]	1.02	1.03	1.06	1.04	1.05	1.1	1	1.01
CCN1CCCC(OC(=O)C(c2ccccc2)c2ccccc2)C1 (stereo unspecified) [Piperidolate hydrochloride]	1.01	1.02	1.03	0.967	1.03	1.04	0.998	0.976
CN(C)CCC(c1ccc(Cl)cc1)c1ccccn1 (stereo unspecified) [Chlorpheniramine maleate]	0.987	0.94	0.972	0.956	0.994	0.987	0.994	0.996
CC(=O)N[C@@H](CS)C(=O)O [Acetylcysteine]	1.03	1.06	1.05	1.04	1.07	1.06	1.01	0.991
O=P(O)(O)C(Cl)(Cl)P(=O)(O)O [Clodronate disodium]	0.986	0.993	0.964	0.991	1	1.01	0.997	0.986
NS(=O)(=O)c1cc2c(cc1Cl)N=CNS2(=O)=O [Chlorothiazide]	1.01	0.998	1.02	1.01	1.03	1.07	1.01	1.01
Nc1ncnc2c1ncn2[C@@H]1O[C@H](CO)[C@@H](O)[C@@H]1O [Vidarabine]	0.988	0.984	0.975	0.829	0.971	0.977	0.99	0.995
O=C(CCCCC(=O)Nc1c(I)cc(I)c(C(=O)O)c1I)Nc1c(I)cc(I)c(C(=O)O)c1I [Iodipamide]	0.986	0.998	0.995	1	1.01	1	0.999	1.01
CN(C)CCN(Cc1ccc(Cl)cc1)c1ccccn1 [Chloropyramine hydrochloride]	0.97	1.03	0.977	1.02	1.07	1.05	0.988	0.953
OCc1cc(C(O)CNCCCCCCOCCCCc2ccccc2)ccc1O (stereo unspecified) [Salmeterol]	0.997	0.995	1	0.959	0.977	0.962	0.995	0.946
